From PubChem BioAssay AID1835 (Johns Hopkins Ion Channel Center, 2009) come the findings set out here.

Each structure is given as a SMILES string. Out of some 2,400 compounds screened, about 750 (31%) were called active. Some of the results follow. Unmarked numbers belong to inactive results.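 The calls were made as follows: active = median signal gain over dofetilide-blocked control wells reaching their mean plus 3 SD, so readout 1 at least 0; inactive = the rest.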

This assay deals with Voltage-gated inwardly rectifying potassium channel KCNH2 (Homo sapiens) (UniProt Q12809). Put plainly: hERG protection against dofetilide inhibition, confirmation, cell-based, thallium flux, duplicate retest, dofetilide IC70 (AID 1835). Particulars: hERG cell line, FluxOR thallium flux, dofetilide-blocked; at 10 µM; stronger effect = higher value. For orientation: hERG is a cardiac potassium channel; its block is linked to QT prolongation.
Sequence of Voltage-gated inwardly rectifying potassium channel KCNH2 (Homo sapiens) (Q12809 whole entry, looked up): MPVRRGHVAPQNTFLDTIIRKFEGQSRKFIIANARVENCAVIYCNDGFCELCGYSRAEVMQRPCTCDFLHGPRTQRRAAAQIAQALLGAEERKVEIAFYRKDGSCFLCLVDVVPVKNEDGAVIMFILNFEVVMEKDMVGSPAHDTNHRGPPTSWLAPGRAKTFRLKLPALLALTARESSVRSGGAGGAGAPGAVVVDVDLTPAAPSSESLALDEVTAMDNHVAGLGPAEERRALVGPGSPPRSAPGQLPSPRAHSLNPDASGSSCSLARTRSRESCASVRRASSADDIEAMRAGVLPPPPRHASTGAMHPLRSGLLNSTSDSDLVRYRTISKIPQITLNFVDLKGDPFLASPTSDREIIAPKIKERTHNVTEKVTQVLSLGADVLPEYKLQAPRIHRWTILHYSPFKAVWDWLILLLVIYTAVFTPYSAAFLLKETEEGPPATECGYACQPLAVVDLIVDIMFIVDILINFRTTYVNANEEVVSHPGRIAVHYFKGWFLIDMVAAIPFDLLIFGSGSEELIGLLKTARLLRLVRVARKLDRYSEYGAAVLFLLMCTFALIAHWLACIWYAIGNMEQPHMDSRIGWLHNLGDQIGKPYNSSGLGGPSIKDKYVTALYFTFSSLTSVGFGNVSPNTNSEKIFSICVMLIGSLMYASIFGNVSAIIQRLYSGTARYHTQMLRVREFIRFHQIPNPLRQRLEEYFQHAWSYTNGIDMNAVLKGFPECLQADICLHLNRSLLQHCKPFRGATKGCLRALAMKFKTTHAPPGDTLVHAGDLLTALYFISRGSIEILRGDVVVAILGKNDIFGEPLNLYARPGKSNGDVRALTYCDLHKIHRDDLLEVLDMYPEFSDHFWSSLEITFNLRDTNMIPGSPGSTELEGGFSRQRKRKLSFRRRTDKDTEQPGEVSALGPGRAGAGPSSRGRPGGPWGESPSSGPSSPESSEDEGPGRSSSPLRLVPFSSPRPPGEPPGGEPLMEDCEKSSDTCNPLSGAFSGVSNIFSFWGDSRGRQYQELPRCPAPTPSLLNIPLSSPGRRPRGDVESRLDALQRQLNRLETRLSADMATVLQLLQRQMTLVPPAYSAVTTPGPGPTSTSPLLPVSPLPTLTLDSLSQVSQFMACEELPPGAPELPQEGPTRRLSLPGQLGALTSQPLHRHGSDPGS
Turning to `Cc1cc(C)n2nc(SCC(=O)NC3CCCCC3C)nc2n1` (stereo not given), the activity increase over dofetilide control, less the hit threshold is -19%.

For the compound `Cc1ccccc1CC(=O)NC1CCN(Cc2ccccc2)CC1`, the activity increase over dofetilide control, less the hit threshold is -1%.

Turning to `O=C(Nc1c[nH]c(=O)[nH]c1=O)c1ccc2c(c1)C(=O)N(c1cccc([N+](=O)[O-])c1)C2=O`, the activity increase over dofetilide control, less the hit threshold was -10%.

As to `Cc1cc(NC(=O)CSc2ccc3nnc(-c4cccs4)n3n2)no1`, the activity increase over dofetilide control, less the hit threshold was -17%.

On to `CCOC(=O)c1c(NC(=S)NC)sc2c1CCCC2`, for which the activity increase over dofetilide control, less the hit threshold was 42% (active).

Regarding `O=C(O)C/C(=C\c1cc(Br)cs1)c1nc2ccccc2o1`, the activity increase over dofetilide control, less the hit threshold is -6%.

Consider `CSC1=C(C#N)C(CC(C)C)C2=C(CCCC2=O)N1` (stereo not given), for which the activity increase over dofetilide control, less the hit threshold is -12%.

In the case of `CC(C)(C)Cc1nnc(NC(=O)c2ccco2)s1`, the activity increase over dofetilide control, less the hit threshold is -13%.

Regarding `CC(=O)Nc1nc2c(F)cccc2s1`, the activity increase over dofetilide control, less the hit threshold is -15%.

On to `CCCCC(=O)Nc1cccc(C(=O)Nc2ccccc2C(=O)O)c1`, for which the activity increase over dofetilide control, less the hit threshold was -3%.

As for `C/C(=N/NC(=O)c1cc2ccccc2cc1O)c1ccco1`, the activity increase over dofetilide control, less the hit threshold is 40% (active).

Take `CCOC(=O)NC(=O)/C(C#N)=N\Nc1ccc(Cl)cc1`: the activity increase over dofetilide control, less the hit threshold was -17%.

For `COc1ccc(NC(=O)c2ccc(COCC(F)(F)C(F)F)cc2)cc1`, the activity increase over dofetilide control, less the hit threshold was -14%.

Consider `COc1ccc(NC(=O)C(=O)NNC(=O)c2cccs2)c(OC)c1`, for which the activity increase over dofetilide control, less the hit threshold is 28% (active).

On to `Cc1ccccc1Cc1c(C)nc2c(C(=O)NCc3ccc4c(c3)OCO4)cnn2c1C`, for which the activity increase over dofetilide control, less the hit threshold was -11%.

With `O=C(N/N=C/c1cc([N+](=O)[O-])ccc1O)c1ccc(COc2ccc3c(c2)CCC3)o1`, the activity increase over dofetilide control, less the hit threshold was -10%.

For `CSc1ccc(C2NN=C(c3ccccc3)S2)cc1` (stereo not given), the activity increase over dofetilide control, less the hit threshold is -11%.

In the case of `CC(C)C1Cc2c(sc3[nH]c(=S)n(Cc4ccccc4)c(=O)c23)CO1` (stereo not given), the activity increase over dofetilide control, less the hit threshold is 16% (active).

On to `CCOc1ccc(CC(C(N)=O)C(N)=O)cc1`, for which the activity increase over dofetilide control, less the hit threshold is -12%.

`O=C(CC1NC(=O)NC1=O)Nc1ccccc1` (stereo not given): the activity increase over dofetilide control, less the hit threshold is -19%.

On to `CCO/C=C1\N=C(c2ccc(F)cc2)OC1=O`, for which the activity increase over dofetilide control, less the hit threshold was -5%.

Take `O=C(CCc1ccccc1)NC(=S)Nc1cc(C(F)(F)F)ccc1N1CCOCC1`: the activity increase over dofetilide control, less the hit threshold was -14%.

Take `O=C(CSc1nc2ccc(NC(=O)c3ccccc3C(=O)O)cc2s1)Nc1c(Cl)cccc1Cl`: the activity increase over dofetilide control, less the hit threshold is 0%.

Take `O=C(NC(=S)Nc1nc(-c2ccccc2)cs1)c1cccs1`: the activity increase over dofetilide control, less the hit threshold was 17% (active).

With `O=C(Nc1nc(=S)ss1)c1ccc(Cl)cc1Cl`, the activity increase over dofetilide control, less the hit threshold was 70% (active).

For the compound `Cc1sc2nc(CN3CCOCC3)[nH]c(=S)c2c1C`, the activity increase over dofetilide control, less the hit threshold is 92% (active).

Take `COc1cc(/C=N/NC(=O)NC2CCCCC2)ccc1O`: the activity increase over dofetilide control, less the hit threshold was -20%.

In the case of `NC(=O)c1nn2c(C(F)(F)F)cc(-c3ccccc3)nc2c1Br`, the activity increase over dofetilide control, less the hit threshold was -8%.

For `COc1ccc(C(=O)NC(=S)N(C)C2CCCCC2)cc1`, the activity increase over dofetilide control, less the hit threshold is -2%.

With `CC(C)CSC1=NSC2=NC(=O)/C(=C\c3ccccc3)C(=N)N12`, the activity increase over dofetilide control, less the hit threshold was 32% (active).

Turning to `CN(C)c1oc(-c2ccccc2)nc1C#N`, the activity increase over dofetilide control, less the hit threshold is -17%.

For the compound `COc1cc(/C=N/Nc2nc(N3CCCC3)nc(N3CCCC3)n2)ccc1OCc1ccccc1F`, the activity increase over dofetilide control, less the hit threshold is -34%.

As for `c1ccc2oc(-c3nn4c(Cn5cnc6ccccc65)nnc4s3)cc2c1`, the activity increase over dofetilide control, less the hit threshold is -12%.

Turning to `CCOc1ccc2nc(/N=C/c3c(C)[nH]n(-c4ccccc4)c3=O)sc2c1`, the activity increase over dofetilide control, less the hit threshold was 100% (active).

With `C=CCn1c2ccccc2c(=O)c2cc(C#Cc3ccsc3)ccc21`, the activity increase over dofetilide control, less the hit threshold is 17% (active).

On to `O=C1NCC(=O)N2C(c3ccccc3)c3[nH]c4ccccc4c3C[C@@H]12` (stereo not given in full), for which the activity increase over dofetilide control, less the hit threshold was -22%.

On to `CCCCn1c(N)c(C(=S)NC(=O)CC(C)(C)C)c(=O)n(C)c1=O`, for which the activity increase over dofetilide control, less the hit threshold was -3%.

Regarding `S=c1nc(COc2ccccc2)[nH]c2ccccc12`, the activity increase over dofetilide control, less the hit threshold was 100% (active).

Regarding `O=C(Cn1nc(-c2ccccc2)c2ccccc2c1=O)Nc1ccc(O)cc1`, the activity increase over dofetilide control, less the hit threshold was 24% (active).

Consider `Cc1ccc(/C=N/Nc2ccc(C(=O)O)cc2)o1`, for which the activity increase over dofetilide control, less the hit threshold is 1% (active).

Consider `O=C(c1cncc(Br)c1)N1CCc2ccccc2C1`, for which the activity increase over dofetilide control, less the hit threshold was -15%.

With `O=C(NC(=S)Nc1cccc(Cl)c1)c1cncc(Br)c1`, the activity increase over dofetilide control, less the hit threshold is -10%.

For the compound `O=C1C=C(NCCN2CCOCC2)C(=O)c2cnccc21`, the activity increase over dofetilide control, less the hit threshold is -3%.

`COc1ccc(N2CCN(C(=O)c3ccc(-c4ccccc4)cc3)CC2)cc1`: the activity increase over dofetilide control, less the hit threshold was -18%.

As to `O=C(NCCCN1CCCC1=O)c1ccc(OC(F)(F)F)cc1`, the activity increase over dofetilide control, less the hit threshold is -18%.

For the compound `Cc1ccc(S(=O)(=O)Nc2ccc(O)c3ccccc23)c(C)c1`, the activity increase over dofetilide control, less the hit threshold was 5% (active).

Consider `CN(C)/C=C/C(=O)c1ccc(Cl)cc1Cl`, for which the activity increase over dofetilide control, less the hit threshold was -11%.

Take `O=C1CN(S(=O)(=O)c2ccccc2)CC(=O)N1CCc1ccccc1`: the activity increase over dofetilide control, less the hit threshold is -6%.

Regarding `COc1ccc(C(=O)NC(=S)N2CCC(C)CC2)cc1Br`, the activity increase over dofetilide control, less the hit threshold is 26% (active).

On to `O=C(N/N=C\c1coc2ccccc2c1=O)c1ccco1`, for which the activity increase over dofetilide control, less the hit threshold is -24%.
